Source: PubChem BioAssay (SRMLSC)
PMK inhibit: S. pneumoniae PMK inhibition | purified PMK, PK/LDH-coupled NADH absorbance 340 nm | inhibition, % at 10 µM | 65,000 compounds, 0.49% hits | AID 539;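 active = top-ranked compounds by inhibition in the single 10 µM screen, taking a fixed number of the strongest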
Spn DPM-DC inh: blocks S. pneumoniae diphosphomevalonate decarboxylase. 65,000 compounds, 0.49% hits. purified DPM-DC, PK/LDH coupled NADH fluorescence. calls only at 10 µM;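 active = the 320 compounds with the highest percent inhibition in the single-dose primary screen, excluding strongly autofluorescent ones, cut at about 32% in these data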;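 note: kinetic rate of NADH fluorescence loss reporting ADP formed by the decarboxylase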
MK inhibit: inhibitors of Streptococcus pneumoniae mevalonate kinase. purified MK, PK/LDH-coupled NADH absorbance 340 nm. inhibition, % at 10 µM. 65,000 compounds, 0.48% hits;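 active = ranked among the strongest by inhibition in the single 10 µM screen, a fixed top-ranked set picked for dose follow-up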
NADH enzymes: blocks coupling enzymes of NAD/NADH assays; coupled PK/LDH NADH assays, four targets; IC50, µM (top dose mostly 10 µM); 65,000 compounds, 0.02% hits; AID 774;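 active = single-dose screening hits from any of four coupled enzyme assays that gave an IC50 when retested across doses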;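 note: the DPM-DC format reads NADH fluorescence rather than 340 nm absorbance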
Abs 340nm: compounds absorbing at 340 nm; fold change at 10 µM; compound absorbance at 340 nm, fold over control; 65,000 tested, under 10 active;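 active = at 10 µM dose, initial 340 nm absorbance at least 2 fold that of control wells; inactive = change under 2 fold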;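 note: initial absorbance extrapolated from kinetic A340 decline of NADH oxidation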
Autofluor 339: intrinsic fluorescence of library compounds, ex339/em460 – biochemical, MLSMR library, data from DPM-DC assay, artefact control, profiling panel; 65,000 compounds, 5.5% hits; compound autofluorescence, ex339/em460 nm, NADH buffer; hits give high values; 1 = no-compound wells, NADH background; AID 709; fluorescence fold increase at 10 µM;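 active = at 10 µM, mean starting fluorescence two-fold or more over control wells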;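 note: signal is the first read of a kinetic run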
Large screens that a line does not name were inactive; [ ] = remark or other dose. The list is not random: actives were taken first. Their share in the collection is about 6.3%.

Cc1cc(OCC(=O)O)c2c3c(c(=O)oc2c1)CCCC3	Autofluor 339 2.5 (not shown: Spn DPM-DC inh)
CCOC(=O)c1cncn1C(C)c1ccccc1 (stereo unspecified)	none
Cc1cc(OCC(=O)Nc2c(C)n(C)n(-c3ccccc3)c2=O)c2c3c(c(=O)oc2c1)CCC3	Autofluor 339 2.1
CCCOC(=O)COc1cc(C)cc2oc(=O)c3c(c12)CCC3	Autofluor 339 2.2 (not shown: Spn DPM-DC inh)
CCOC(=O)c1cc2c(cn1)[nH]c1ccccc12	Spn DPM-DC inh active[fluoresces], Autofluor 339 2.2
Cn1c(O)c(C=NC2CC(C)(C)NC(C)(C)C2)c(=O)n(C)c1=O	none
O=C(CN1CCOCC1)c1ccc2cc[nH]c2c1	Autofluor 339 2.1 (not shown: Spn DPM-DC inh)
COc1ccccc1/C=C1/C(=N/O)C2CCN1CC2	none
